For one experiment, the system named is LOC_OS02G14120-cb001. Kind of experiment: thermal shift delta Tm vs DMSO control; higher = stronger stabilization (binding). The settings on record: 12.5 µM; protein concentration 2 µM. Put shortly: (§1)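 Heating from 25°C to 95°C at 0.05°C/s, fluorescence was recorded for 19.5 μl wells of 2 μM E. coli-expressed, purified rice kinase domain in 100 mM potassium phosphate pH 7.5, 150 mM NaCl, 10% glycerol and 5 × SYPRO Orange with compound in DMSO. Boltzmann fits gave melting temperatures for this differential scanning fluorimetry assay. The shift reported is the mean of three replicates against the DMSO-only protein.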
In the case of `Oc1c2ccccc2c2c3c(cccc13)N=N2`, the “thermal shift delta Tm” value was found to be 5.57 °C.

Take `CSc1cccc(Nc2ncc3cc(-c4c(Cl)cccc4Cl)c(=O)n(C)c3n2)c1`: the “thermal shift delta Tm” value was found to be 0.99 °C.

As to `COc1cc(Nc2ncc(F)c(Nc3ccc4c(n3)NC(=O)C(C)(C)O4)n2)cc(OC)c1OC` [R406 (free base)], the “thermal shift delta Tm” value is 13 °C.

`Cc1cn(-c2cc(NC(=O)c3ccc(C)c(Nc4nccc(-c5cnccn5)n4)c3)cc(C(F)(F)F)c2)cn1` [Radotinib]: the “thermal shift delta Tm” value stood at 1.36 °C.

With `CN1CCN(Cc2ccc(-c3cnc4[nH]cc(-c5ccc6[nH]ccc6c5)c4c3)cc2)CC1`, the “thermal shift delta Tm” value was found to be 10.8 °C.

Consider `CONC(=O)c1ccccc1Nc1cc(Nc2cc(C)nn2C(C)C)ncc1Cl`, for which the “thermal shift delta Tm” value was determined as 3.22 °C.

For `CNC(=O)c1cc(Oc2ccc(NC(=O)Nc3ccc(Cl)c(C(F)(F)F)c3)c(F)c2)ccn1` [Regorafenib (BAY 73-4506)], the “thermal shift delta Tm” value is -0.11 °C.

Take `c1cc(-c2cnn3cc(-c4ccc(OCCN5CCCCC5)cc4)cnc23)ccn1` [Dorsomorphin 2HCl]: the “thermal shift delta Tm” value stood at 8.01 °C.

As to `CCCCCCCCCC(=O)CC(O)S(=O)(=O)O` (centres undefined) [Sodium Houttuyfonate], the “thermal shift delta Tm” value is -0.08 °C.

Take `CC(C)[C@H](CO)Nc1nc(Nc2cccc(Cl)c2)c2ncn(C(C)C)c2n1` [Purvalanol A]: the “thermal shift delta Tm” value worked out at 1.7 °C.

As for `COc1ccc(Cl)c(Nc2nc3ccccc3nc2NS(=O)(=O)c2cccc(NC(=O)C(C)(C)N)c2)c1` [Pilaralisib (XL147)], the “thermal shift delta Tm” value was -0.43 °C.

With `CC(C)Oc1ccc(-c2nn([C@@H](C)c3oc4ccc(F)cc4c(=O)c3-c3cccc(F)c3)c3ncnc(N)c23)cc1F`, the “thermal shift delta Tm” value was found to be 1.41 °C.

For the compound `O=C(/C=C/c1ccc2ccccc2n1)c1ccncc1`, the “thermal shift delta Tm” value was 2.08 °C.

Turning to `CC(C)(O)CC(=O)NCCn1ccc2ncnc(Nc3ccc(Oc4cccc(C(F)(F)F)c4)c(Cl)c3)c21`, the “thermal shift delta Tm” value was determined as 1.51 °C.

In the case of `CCOC(=O)c1cnc2ccc(-c3cncc(NS(=O)(=O)c4ccccc4)c3)cn12`, the “thermal shift delta Tm” value is -0.08 °C.

As to `N#Cc1c(NC(=O)c2cccc3ccccc23)sc2c1CCCC2` [JNK Inhibitor IX], the “thermal shift delta Tm” value is -0.31 °C.

For `CN(C)Cc1cccc(N=C(c2ccccc2)c2c(O)[nH]c3cc(C(=O)N(C)C)ccc23)c1`, the “thermal shift delta Tm” value is 1.17 °C.

Turning to `O=c1c(-c2ccc(O)cc2)coc2cc(O)cc(O)c12` [Genistein], the “thermal shift delta Tm” value was -1.28 °C.

On to `CCn1c2ccccc2c2cc(Nc3ccnc(NCCCN4CCOCC4)n3)ccc21`, for which the “thermal shift delta Tm” value is -0.17 °C.

On to `N#CC(=C(/N)Sc1ccccc1N)/C(C#N)=C(\N)Sc1ccccc1N`, for which the “thermal shift delta Tm” value was 0.63 °C.

As for `CCN(CC)CCCC(C)Nc1nc(C)cc(Nc2ccc3nc(C)cc(N)c3c2)n1` (centres undefined), the “thermal shift delta Tm” value came out at 0.93 °C.

For the compound `c1cn2cc(-c3ccc4cn[nH]c4c3)nc(Nc3ccc(N4CCOCC4)cc3)c2n1` [Entospletinib (GS-9973)], the “thermal shift delta Tm” value was found to be 8.09 °C.

With `C[C@H]1CNC(=O)c2cnn3ccc(nc23)N[C@H](C)c2cc(F)ccc2O1`, the “thermal shift delta Tm” value worked out at 10.7 °C.

`CC(C)c1cnn2c(NCc3ccccc3)cc(NCCCCCCN)nc12`: the “thermal shift delta Tm” value was -0.59 °C.

`C=CC(=O)Nc1cccc(Nc2nc(Nc3ccc(NC4CN(CCF)C4)cc3OC)ncc2C(F)(F)F)c1`: the “thermal shift delta Tm” value is 1.12 °C.

Regarding `CNC(=O)CN1CCC(Oc2cc3c(Nc4cccc(Cl)c4F)ncnc3cc2OC)CC1` [Sapitinib (AZD8931)], the “thermal shift delta Tm” value was determined as 2.09 °C.

Consider `C=CC(=O)Nc1cccc(Nc2nc(Nc3ccc(N4CCN(C(C)=O)CC4)cc3OC)ncc2C(F)(F)F)c1` [Rociletinib (CO-1686, AVL-301)], for which the “thermal shift delta Tm” value worked out at 1.71 °C.

Consider `O=C(c1ccc(/C=C/c2n[nH]c3ccccc23)cc1)N1CCNCC1`, for which the “thermal shift delta Tm” value was determined as 7.17 °C.

Turning to `Cc1ccc(NC(=O)c2ccc(CN3CCN(C)CC3)cc2)cc1Nc1nc(-c2cccnc2)cs1` [Masitinib (AB1010)], the “thermal shift delta Tm” value came out at 0.12 °C.

For `N#Cc1c(O)c2c(-c3ccc(-c4ccccc4O)cc3)csc2[nH]c1=O`, the “thermal shift delta Tm” value was 0.5 °C.

Consider `CN1CC[C@H](c2c(O)cc(O)c3c(=O)cc(-c4ccccc4Cl)oc23)[C@H](O)C1` [Flavopiridol (Alvocidib)], for which the “thermal shift delta Tm” value amounted to 1.28 °C.

Take `Cc1cnc(Nc2ccc(OCCN3CCCC3)cc2)nc1Nc1cccc(S(=O)(=O)NC(C)(C)C)c1`: the “thermal shift delta Tm” value was 7.4 °C.

On to `C[C@@H](Oc1ccc2[nH]nc(/C=C/c3cnn(CCO)c3)c2c1)c1c(Cl)cncc1Cl`, for which the “thermal shift delta Tm” value is 15 °C.

Regarding `Nc1cccc(-c2cc3c(Oc4cccc(O)c4)ncnc3[nH]2)c1`, the “thermal shift delta Tm” value came to 5.81 °C.

For the compound `CN1CCC(COc2cnc(-c3cccc(Cn4nc(-c5cccc(C#N)c5)ccc4=O)c3)nc2)CC1`, the “thermal shift delta Tm” value is 0.1 °C.

With `C[C@H](Nc1ncnc2nc[nH]c12)c1cc2cccc(Cl)c2c(=O)n1-c1ccccc1` [Duvelisib (IPI-145, INK1197)], the “thermal shift delta Tm” value amounted to 0.47 °C.

Consider `CCCCNc1ncc(C(=O)NCc2ccc(-n3ccnc3)cc2)c(NC2CCC(O)CC2)n1` (centres undefined), for which the “thermal shift delta Tm” value worked out at 7.7 °C.

The next experiment has as its system LOC_OS02G17970-cb001. The description is as above. The settings on record: 12.5 µM; protein concentration 2 µM. Put shortly: as §1
As for `Oc1c2ccccc2c2c3c(cccc13)N=N2`, the “thermal shift delta Tm” value was 0.82 °C.

With `CSc1cccc(Nc2ncc3cc(-c4c(Cl)cccc4Cl)c(=O)n(C)c3n2)c1`, the “thermal shift delta Tm” value is -0.06 °C.

Take `COc1cc(Nc2ncc(F)c(Nc3ccc4c(n3)NC(=O)C(C)(C)O4)n2)cc(OC)c1OC` [R406 (free base)]: the “thermal shift delta Tm” value was 0.86 °C.

Take `Cc1cn(-c2cc(NC(=O)c3ccc(C)c(Nc4nccc(-c5cnccn5)n4)c3)cc(C(F)(F)F)c2)cn1` [Radotinib]: the “thermal shift delta Tm” value came out at 1.82 °C.

For the compound `CN1CCN(Cc2ccc(-c3cnc4[nH]cc(-c5ccc6[nH]ccc6c5)c4c3)cc2)CC1`, the “thermal shift delta Tm” value came to 0.97 °C.

Take `CONC(=O)c1ccccc1Nc1cc(Nc2cc(C)nn2C(C)C)ncc1Cl`: the “thermal shift delta Tm” value came out at 0.4 °C.

As for `CNC(=O)c1cc(Oc2ccc(NC(=O)Nc3ccc(Cl)c(C(F)(F)F)c3)c(F)c2)ccn1` [Regorafenib (BAY 73-4506)], the “thermal shift delta Tm” value stood at 0.55 °C.

For the compound `c1cc(-c2cnn3cc(-c4ccc(OCCN5CCCCC5)cc4)cnc23)ccn1` [Dorsomorphin 2HCl], the “thermal shift delta Tm” value is -0.02 °C.

Consider `CCCCCCCCCC(=O)CC(O)S(=O)(=O)O` (centres undefined) [Sodium Houttuyfonate], for which the “thermal shift delta Tm” value worked out at 1.73 °C.

`CC(C)[C@H](CO)Nc1nc(Nc2cccc(Cl)c2)c2ncn(C(C)C)c2n1` [Purvalanol A]: the “thermal shift delta Tm” value came out at 0.39 °C.

As to `COc1ccc(Cl)c(Nc2nc3ccccc3nc2NS(=O)(=O)c2cccc(NC(=O)C(C)(C)N)c2)c1` [Pilaralisib (XL147)], the “thermal shift delta Tm” value turned out to be 1.12 °C.

Consider `CC(C)Oc1ccc(-c2nn([C@@H](C)c3oc4ccc(F)cc4c(=O)c3-c3cccc(F)c3)c3ncnc(N)c23)cc1F`, for which the “thermal shift delta Tm” value came out at 1.06 °C.

Take `O=C(/C=C/c1ccc2ccccc2n1)c1ccncc1`: the “thermal shift delta Tm” value was 1.05 °C.

As for `CC(C)(O)CC(=O)NCCn1ccc2ncnc(Nc3ccc(Oc4cccc(C(F)(F)F)c4)c(Cl)c3)c21`, the “thermal shift delta Tm” value turned out to be 0.83 °C.

As to `CCOC(=O)c1cnc2ccc(-c3cncc(NS(=O)(=O)c4ccccc4)c3)cn12`, the “thermal shift delta Tm” value was 0.87 °C.

`N#Cc1c(NC(=O)c2cccc3ccccc23)sc2c1CCCC2` [JNK Inhibitor IX]: the “thermal shift delta Tm” value came out at 0.76 °C.

For `CN(C)Cc1cccc(N=C(c2ccccc2)c2c(O)[nH]c3cc(C(=O)N(C)C)ccc23)c1`, the “thermal shift delta Tm” value was 1.25 °C.

Take `O=c1c(-c2ccc(O)cc2)coc2cc(O)cc(O)c12` [Genistein]: the “thermal shift delta Tm” value was 1.58 °C.

As for `CCn1c2ccccc2c2cc(Nc3ccnc(NCCCN4CCOCC4)n3)ccc21`, the “thermal shift delta Tm” value is 0.22 °C.

For `N#CC(=C(/N)Sc1ccccc1N)/C(C#N)=C(\N)Sc1ccccc1N`, the “thermal shift delta Tm” value was determined as 0.85 °C.

Regarding `CCN(CC)CCCC(C)Nc1nc(C)cc(Nc2ccc3nc(C)cc(N)c3c2)n1` (centres undefined), the “thermal shift delta Tm” value was found to be 0.8 °C.

Regarding `c1cn2cc(-c3ccc4cn[nH]c4c3)nc(Nc3ccc(N4CCOCC4)cc3)c2n1` [Entospletinib (GS-9973)], the “thermal shift delta Tm” value was 0.54 °C.

As for `C[C@H]1CNC(=O)c2cnn3ccc(nc23)N[C@H](C)c2cc(F)ccc2O1`, the “thermal shift delta Tm” value is -0.27 °C.

As for `CC(C)c1cnn2c(NCc3ccccc3)cc(NCCCCCCN)nc12`, the “thermal shift delta Tm” value was determined as 0.24 °C.

For `C=CC(=O)Nc1cccc(Nc2nc(Nc3ccc(NC4CN(CCF)C4)cc3OC)ncc2C(F)(F)F)c1`, the “thermal shift delta Tm” value came out at 0.41 °C.

For `CNC(=O)CN1CCC(Oc2cc3c(Nc4cccc(Cl)c4F)ncnc3cc2OC)CC1` [Sapitinib (AZD8931)], the “thermal shift delta Tm” value is -0.13 °C.

Consider `C=CC(=O)Nc1cccc(Nc2nc(Nc3ccc(N4CCN(C(C)=O)CC4)cc3OC)ncc2C(F)(F)F)c1` [Rociletinib (CO-1686, AVL-301)], for which the “thermal shift delta Tm” value is 0.49 °C.

For the compound `O=C(c1ccc(/C=C/c2n[nH]c3ccccc23)cc1)N1CCNCC1`, the “thermal shift delta Tm” value is 0.42 °C.

With `Cc1ccc(NC(=O)c2ccc(CN3CCN(C)CC3)cc2)cc1Nc1nc(-c2cccnc2)cs1` [Masitinib (AB1010)], the “thermal shift delta Tm” value was determined as 0.55 °C.

Take `N#Cc1c(O)c2c(-c3ccc(-c4ccccc4O)cc3)csc2[nH]c1=O`: the “thermal shift delta Tm” value was 1.96 °C.

For `CN1CC[C@H](c2c(O)cc(O)c3c(=O)cc(-c4ccccc4Cl)oc23)[C@H](O)C1` [Flavopiridol (Alvocidib)], the “thermal shift delta Tm” value is -0.3 °C.

Regarding `Cc1cnc(Nc2ccc(OCCN3CCCC3)cc2)nc1Nc1cccc(S(=O)(=O)NC(C)(C)C)c1`, the “thermal shift delta Tm” value is 0.44 °C.

In the case of `C[C@@H](Oc1ccc2[nH]nc(/C=C/c3cnn(CCO)c3)c2c1)c1c(Cl)cncc1Cl`, the “thermal shift delta Tm” value was -0.09 °C.

Take `Nc1cccc(-c2cc3c(Oc4cccc(O)c4)ncnc3[nH]2)c1`: the “thermal shift delta Tm” value was 0.97 °C.

`CN1CCC(COc2cnc(-c3cccc(Cn4nc(-c5cccc(C#N)c5)ccc4=O)c3)nc2)CC1`: the “thermal shift delta Tm” value turned out to be 0.24 °C.

For the compound `C[C@H](Nc1ncnc2nc[nH]c12)c1cc2cccc(Cl)c2c(=O)n1-c1ccccc1` [Duvelisib (IPI-145, INK1197)], the “thermal shift delta Tm” value was 0.68 °C.

For the compound `CCCCNc1ncc(C(=O)NCc2ccc(-n3ccnc3)cc2)c(NC2CCC(O)CC2)n1` (centres undefined), the “thermal shift delta Tm” value was found to be 1.08 °C.

These data come from the supplement of paper PMC9694430.
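Also: purified Escherichia coli-expressed rice kinase domain construct.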
